Reference: PubChem BioAssay AID1159580 (chemical genetic matrix, 2015)
Out of some 5,500 compounds screened, about 2,000 (36%) were called active. Inconclusive results (about 18%) are left out. Rule as the data show it: active = normalized growth mostly below about 0.91 (no sharp cut-off); inconclusive = no clear call, values can overlap the other calls; inactive = mostly above about 0.92. Some of the results follow.

Experiment: chemical genetic growth profiling, strain panel (AID 1159580);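 also: tested at 20 µM; growth read once vehicle control cultures reached saturation at 30 °C; 1 = growth at the plate median or of vehicle wells; lower values mean less growth of the strain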
Details: S. cerevisiae deletion strains, growth OD
[1] = locus YAL013W, strain DEP1, hits give low values
[2] = locus YBR229C, strain ROT2, hits give low values
[3] = locus YDL101C, strain DUN1, hits give low values
[4] = locus YDR150W, strain NUM1, hits give low values
[5] = locus YEL061C, strain CIN8, hits give low values
[6] = locus YGR078C, strain PAC10, hits give low values
[7] = locus YHR030C, strain SLT2, hits give low values
[8] = locus YHR087W, strain rtc3, hits give low values
[9] = locus YJR043C, strain POL32, hits give low values
[10] = locus YJR075W, strain HOC1, hits give low values
[11] = locus YLR039C, strain RIC1, hits give low values
[12] = locus YLR058C, strain SHM2 (second series), hits give low values
[13] = locus YLR085C, strain ARP6, hits give low values
[14] = locus YLR262C, strain YPT6, hits give low values
[15] = locus YML094W, strain GIM5, hits give low values
[16] = locus YMR219W, strain ESC1, hits give low values
[17] = locus YMR263W, strain SAP30, hits give low values
[18] = locus YMR307W, strain GAS1, hits give low values
[19] = locus YNL153C, strain GIM3, hits give low values
[20] = locus YNL298W, strain CLA4 (second series), hits give low values
[21] = locus YNL322C, strain KRE1, hits give low values
[22] = locus YNR030W, strain Alg12, hits give low values
[23] = locus YPL055C, strain LGE1, hits give low values
[24] = locus YPL241C, strain CIN2, hits give low values
[25] = locus YPR135W, strain CTF4, hits give low values

Measured: normalized growth

Ic1ccc(I)s1
inactive: [1] 1.03 | [2] 1 | locus YCL061C, strain MRC1, hits give low values 1.03 | [3] 1.01 | [4] 1.02 | [5] 1.04 | [6] 1.02 | [7] 1.22 | [8] 1 | locus YJL187C, strain SWE1, hits give low values 1.01 | [9] 1.04 | [10] 1.02 | locus YKL190W, strain CNB1, hits give low values 1.01 | [11] 1.18 | [12] 0.999 | [13] 1.01 | [14] 1.16 | [15] 1.02 | [16] 1.01 | [17] 1 | [18] 1.12 | locus YNL128W, strain TEP1, hits give low values 1 | [19] 1.01 | [20] 1.04 | [21] 1.01 | [22] 1.04 | [23] 1.03 | [24] 1.06 | [25] 1.11

O=C1O/C(=C/Br)CCC1c1cccc2ccccc12 (stereo unspecified)
active: [19] 0.6 | locus YNL175C, strain NOP13, hits give low values 0.61 | locus YNL224C, strain SQS1, hits give low values 0.771 | locus YOR083W, strain WHI5 (second series), hits give low values 0.775
inactive: [1] 0.952 | locus YAL040C, strain CLN3, hits give low values 1 | locus YER002W, strain NOP16, hits give low values 1.01 | [17] 0.989 | locus YNL197C, strain WHI3, hits give low values 0.947 | [23] 0.922 | [24] 0.998

COc1cccc(OC)c1C(C)(O)C(OC)OC (stereo unspecified)
inactive: [1] 0.996 | [2] 0.989 | [3] 0.999 | [4] 1.02 | [5] 1.01 | [6] 1 | [7] 1.05 | [8] 1.03 | [9] 1.01 | [10] 1 | [11] 1.02 | [12] 1.02 | [13] 1.03 | [14] 1.01 | [15] 0.997 | [16] 1 | [17] 0.941 | [18] 0.98 | [19] 0.994 | [20] 1.05 | [21] 1.01 | [22] 1.02 | [23] 1.03 | [24] 1.02 | [25] 1.09

O=C(N/C=C/c1ccsc1)Nc1cc(C(F)(F)F)cc(C(F)(F)F)c1
active: locus YDL214C, strain PRR2, hits give low values 0.643 | locus YDR477W, strain SNF1, hits give low values 0.61 | locus YER123W, strain YCK3, hits give low values 0.44 | locus YER133W, strain GLC7, hits give low values 0.63 | locus YFR019W, strain FAB1, hits give low values 0.639 | locus YGR040W, strain KSS1, hits give low values 0.613 | locus YGR052W, strain FMP48, hits give low values 0.33 | locus YGR092W, strain DBF2, hits give low values 0.254 | [7] 0.426 | locus YHR079C, strain IRE1, hits give low values 0.457 | locus YHR082C, strain KSP1, hits give low values 0.393 | locus YHR205W, strain SCH9, hits give low values 0.516 | locus YJL095W, strain BCK1, hits give low values 0.505 | locus YJL157C, strain FAR1, hits give low values 0.676 | locus YJR066W, strain TOR1 (second series), hits give low values 0.507 | locus YKL048C, strain ELM1, hits give low values 0.726 | locus YKL067W, strain YNK1, hits give low values 0.587 | locus YKL101W, strain HSL1, hits give low values 0.387 | locus YKL203C, strain TOR2, hits give low values 0.58 | locus YLR113W, strain HOG1, hits give low values 0.315 | locus YLR133W, strain CKI1, hits give low values 0.597 | locus YLR403W, strain SFP1, hits give low values 0.444 | locus YML070W, strain DAK1, hits give low values 0.361 | locus YMR205C, strain PFK2 (second series), hits give low values 0.672 | locus YNL020C, strain ARK1, hits give low values 0.541 | locus YNL183C, strain NPR1, hits give low values 0.309 | locus YNL307C, strain MCK1 (second series), hits give low values 0.41 | locus YOL136C, strain PFK27, hits give low values 0.555 | locus YOR231W, strain MKK1, hits give low values 0.507 | locus YPL031C, strain PHO85, hits give low values 0.417 | locus YPL153C, strain RAD53, hits give low values 0.345 | locus YPL204W, strain HRR25, hits give low values 0.434 | locus YPL256C, strain CLN2, hits give low values 0.444
inactive: locus YAR019C, strain CDC15, hits give low values 0.968 | locus YBL105C, strain PKC1, hits give low values 0.967 | locus YBR135W, strain CKS1, hits give low values 0.974 | locus YBR136W, strain MEC1, hits give low values 0.989 | locus YBR160W, strain CDC28, hits give low values 0.976 | locus YDL017W, strain CDC7, hits give low values 0.98 | locus YDL028C, strain MPS1, hits give low values 0.979 | [3] 0.995 | locus YDL108W, strain KIN28, hits give low values 0.987 | locus YDL132W, strain cdc53, hits give low values 0.983 | locus YDR052C, strain DBF4, hits give low values 0.98 | locus YDR054C, strain cdc34, hits give low values 0.958 | locus YDR226W, strain ADK1, hits give low values 0.98 | locus YFL009W, strain cdc4, hits give low values 0.977 | locus YFL029C, strain CAK1, hits give low values 0.98 | locus YFR003C, strain YPI1, hits give low values 0.979 | locus YFR028C, strain CDC14, hits give low values 0.97 | locus YIL147C, strain SLN1, hits give low values 0.981 | locus YJL128C, strain PBS2, hits give low values 0.873 | locus YJR016C, strain ILV3, hits give low values 0.977 | locus YJR066W, strain TOR1, hits give low values 0.507 | locus YKL193C, strain SDS22, hits give low values 0.979 | locus YMR001C, strain CDC5, hits give low values 0.976 | locus YMR277W, strain FCP1, hits give low values 0.966 | locus YNL006W, strain LST8, hits give low values 0.979 | locus YNL161W, strain CBK1, hits give low values 0.976 | locus YNL207W, strain RIO2, hits give low values 0.976 | locus YNL222W, strain SSU72, hits give low values 0.974 | locus YOL078W, strain AVO1, hits give low values 0.984 | locus YOR061W, strain CKA2, hits give low values 0.726 | locus YOR119C, strain RIO1, hits give low values 0.719 | locus YOR329C, strain SCD5, hits give low values 0.981 | locus YPL209C, strain IPL1, hits give low values 0.968 | locus YPR025C, strain CCL1, hits give low values 0.98 | locus YPR106W, strain ISR1, hits give low values 0.971 | locus YPR111W, strain DBF20, hits give low values 0.958 | strain NNK1, hits give low values 0.969 | strain TSCII, hits give low values 0.973
